Screens (PubChem BioAssay)
Sampled rows, rich in hits. Any-hit rate of the full collection: about 4.6%.
LASV entry inh – blocks Lassa virus binding to or entry into cells; Lassa virus pseudotype entry inhibition, cell reporter; Potency, µM (titrated, usually from 37.9 µM), inactives show at the highest dose activity change, negative = inhibition, actives largely listed as inhibitors; hit rate 1.2% among 300,000; AID 540256; calls by dose curve; tested in HEK293 cells; further: nearly all actives have a fitted effect of over 50% in size
HCV inh – HCV inhibition; Huh7.5.1 HCVcc-Cre infection, luciferase reporter, 44 h; Potency, µM (highest dose often 41.8 µM), for the others: top-dose activity change, negative = inhibition, actives largely listed as inhibitors; hit rate 3.4% among 340,000; AID 651820; active means well fitted inhibition curve with a large enough effect; inconclusive means small, poorly fitted or top-dose-only effect, or another doubt; inactive means no such curve, though single readings can be large or run the other way
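Compounds are dispensed onto cells plated 4 h earlier at 1,000 per well, with HCVcc-Cre virus (about 0.5 moi) added next. Following 44 h of culture, luminescent signal is measured for 15 sec after 15 min with substrate at room temperature.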
Marburg entry inh – inhibitors of Marburg virus binding or cell entry; Potency, µM (top dose mostly 37.8 µM), without a hit: at the highest dose activity change, negative = inhibition, actives largely listed as inhibitors; Marburg virus pseudotyped entry inhibition, cell reporter; hit rate 1.8% among 300,000; calls by dose curve; tested in HEK293 cells
Vaccinia mCherry – inhibitors of vaccinia virus infection (mCherry reporter signal); Vaccinia virus mCherry reporter infection, fluorescence; Potency, µM (series often up to 36.5 µM), for the others: at the top dose activity change, negative = inhibition, actives largely listed as inhibitors; hit rate 0.63% among 310,000; calls by dose curve; tested in A549 cells; further: nearly all actives have a fitted effect of over 35% in size
VACV Venus inh – vaccinia inhibition (Venus reporter); Vaccinia virus Venus reporter expression, fluorescence; Potency, µM (series often up to 36.5 µM), for inactives: at the highest dose activity change, negative = inhibition, actives largely listed as inhibitors; hit rate 0.46% among 330,000; calls by dose curve; tested in A549 cells; further: nearly all actives have a fitted effect of over 30% in size
Numbers without * were called inactive; i = inactive; ? = inconclusive; . = not tested or not shown; ! = not active in a repeat; [ ] = another dose, or the depositor's remark. On the % scale 0 is the no-effect control and ±100 the full control effect; potency means the concentration at half of the fitted maximal effect.

SMILES	LASV entry inh	HCV inh	Marburg entry inh	Vaccinia mCherry	VACV Venus inh
CCOC(=O)c1nn(-c2ccc(Br)cc2)cc1C(=O)c1cccc2ccccc12	?	-27.1%	5.8µM*	.	.
NC1CCc2ccc([N+](=O)[O-])cc21 (stereo not drawn)	.	.	.	5.8%	-14.4%
COc1ccc(-c2nc(N)ncc2-c2ccccc2)c(O)c1	.	-14.6%	.	.	.
COc1cccc(-c2nc(C(=O)NCC3CCCO3)cc3c2[nH]c2ccccc23)c1 (stereo not drawn)	.	11.2µM*	.	?	-16.9%
COC(=O)[C@@H]1CCCN1C(=O)c1c(OC)cc(=O)n2c1CCN(Cc1ccc3nsnc3c1)CC2	.	.	.	-10.3%	-6.6%
COc1ccccc1NC(=O)c1nc(SCc2ccccc2F)ncc1Cl	.	.	.	18.2%	-17.2%
CC(=O)Nc1ccc(S(=O)(=O)N(C)c2ccccc2)cc1	4.8%	-12.0%	?	.	.
O=C(COc1cccc(C(F)(F)F)c1)Nc1ccc(S(=O)(=O)N2CCCC2)cc1	-10.5%	11.2µM*	-16.9%	.	.
C[C@@H]1CN([C@@H](C)CO)C(=O)c2cc(NC(=O)CCC(F)(F)F)ccc2O[C@H]1CN(C)Cc1ccc(Cl)c(Cl)c1	.	-26.2%	.	?	?
c1ccc(Oc2ccc(Nc3ncc(-c4ccccc4)o3)cc2)cc1	0.25µM*	.	.	.	.
Cc1ccc(C)c(C(=O)OCC(=O)Nc2cccc(S(=O)(=O)N3CCCCC3)c2)c1	.	10µM*	.	.	.
CCOC(=O)C1=C2C=C(OC)C=CC2OC1CN(CC)CC (stereo not drawn)	.	.	-17.3%[46.1 µM]	.	.
CCOC(=O)c1nnn(C(CC)C(=O)Nc2c(C)cccc2C)c1C(=O)OCC (stereo not drawn)	23.4%[46.1 µM]	.	-15.8%[46.1 µM]	-0.2%	-7.8%
CCCC(NC(=S)NCC1CCCO1)C12CC3CC(CC(C3)C1)C2 (stereo not drawn)	.	11.2µM*	.	i	-26.3%
COc1cc(OC)cc(-c2nnc(NC(=O)CCS(=O)(=O)c3ccc(C)cc3)o2)c1	?	-1.0%	-11.9%[46.1 µM]	7.94µM*	?
Cc1cc(C(=O)CCl)c(C)n1CCc1ccc(Cl)cc1	?	10µM*	?	-11.6%	-15.8%
COc1ccc2c(c1)/C(=C\c1cccc(/C=C3/C(=O)Nc4ccc(OC)cc43)n1)C(=O)N2	2.82µM*	2.82µM*	1.58µM*	-5.2%	-15.4%
COc1cccc(CN(Cc2ccccc2F)S(=O)(=O)c2ccc(S(=O)(=O)NCc3ccccc3)cc2)c1	?	13.7%	-22.2%	-21.3%	-5.4%
COc1cc(CN2CCN(Cc3ccc(SC)cc3)CC2)cc(OC)c1O	-15.0%	?	-8.7%[46.1 µM]	-27.2%	-1.2%
FC(F)Oc1ccc(NC(=S)NNc2ccnc3cc(Cl)ccc23)cc1	?	3.98µM*	11.2µM*	-11.5%	-11.3%
N/C(=N\N=C\c1ccc(O)c(O)c1)c1nonc1N	.	-13.1%	.	.	.
Cc1nc([N+](=O)[O-])cn1CC(=O)c1ccc(Br)cc1	.	2.4%	.	-6.5%	-3.2%
COc1ccc(Br)cc1/C=C/C(=O)Nc1c(C)cccc1C	-18.5%	?	?	.	.
Clc1ccc2c(NNc3ccccc3Cl)ccnc2c1	3.4%	-1.1%	-20.6%	.	.
Cn1ccsc1=NC(=O)c1ccc(Cl)c([N+](=O)[O-])c1	.	-8.7%	.	.	.
SMILES	LASV entry inh	HCV inh	Marburg entry inh	Vaccinia mCherry	VACV Venus inh
Cc1cccc(Nc2nnc(SCC(=O)Nc3cccc(S(=O)(=O)N4CCCCC4)c3)s2)c1	?	12.6µM*	?	-2.7%	-28.0%
O=C(Nc1ccccc1F)c1oc2ccccc2c1NC(=O)c1c(F)cccc1F	-28.0%[46.1 µM]	.	?	-22.2%	-23.0%
COc1ccc(NS(=O)(=O)c2cc(Br)cc3c2N(C(=O)C2CC2)CC3)cc1OC	?	.	.	-19.4%	-29.0%
CCCS(=O)(=O)c1nc(S(=O)(=O)c2ccc(C)cc2)c(NCCCOC(C)C)s1	?	.	14.7%[46.1 µM]	-0.8%	-21.0%
CCCCCCCCCCCCCCC(F)C(=O)O (stereo not drawn)	.	.	.	-5.2%[3.33 µM]	-3.3%[3.33 µM]
Cc1ccc(CN2CCN(Cc3ccc(-n4cccn4)cc3)CC2CCO)cc1 (stereo not drawn)	-11.8%	-29.4%	0.0%[46.1 µM]	-11.6%	-12.9%
NS(=O)(=O)c1ccc(N/N=C/c2cn(-c3ccccc3)nc2-c2cccs2)c([N+](=O)[O-])c1	?	11.2µM*	10µM*	-12.7%	-18.1%
C(=C\c1ccccc1)/CSc1nnc(-c2ccccn2)n1Cc1ccco1	?	10µM*	?	?	?
Cc1cc(NC(=O)CCCSc2nc(-c3ccco3)cc(C(F)(F)F)n2)no1	?	2.3%	-29.7%	.	-27.4%
CCOc1ccc(NS(=O)(=O)c2ccc(C(=O)N(C)C)s2)cc1	-19.3%[46.1 µM]	.	.	-12.4%	-4.6%
O=C(OCc1cc([N+](=O)[O-])cc2c1OCOC2)c1cccnc1SC(F)F	1.2%	1µM*	-1.5%	-14.2%	-10.5%
Cc1ccc(NC(=O)Cc2nc(COC(=O)Cc3cccc(C(F)(F)F)c3)cs2)cc1	6.4%	8.4%	8.3%	-11.0%	-10.4%
Cc1ccc(C(c2nnnn2Cc2cccs2)N2CCN(Cc3ccc4c(c3)OCO4)CC2)cc1 (stereo not drawn)	11.2µM*	?	?	-20.1%	-28.9%
C#CCOCCOCCOCCNc1nc(N2CCOCC2)nc(N2CCN(C(=O)CCCCCCCCCCNC(=O)[C@H](CO)n3cc(CCCCCN)nn3)CC2)n1	.	0.8%	.	i	-16.6%
COc1ccc(-c2cc3nc4n(c(=O)c3s2)CCC4)cc1	?	-7.2%	1.64µM*	.	.
N[C@H](Cc1ccc(Cl)cc1)C(=O)O	.	.	23.4%	.	.
COC(=O)[C@]1(C)N[C@H](CN(C)C(=O)c2ccccc2)[C@@H]2C(=O)N(C)C(=O)[C@@H]21	.	3.98µM*	.	i	-8.3%
COc1cc(OC)cc(C(=O)O/N=C(\N)c2cccc(C)c2)c1	.	11.2µM*	.	.	.
COc1ccc(CN2CCN(Cc3ccc(C)cc3)CC2)c(OC)c1	4.9%	?	10µM*	-8.5%	3.9%
COc1ccc(NC(=S)Nc2nc(CC(=O)Nc3ccccc3OC)cs2)cc1	?	31.6µM*	?	.	.
COc1ccc(/C=N/NC(=O)c2ccc(N)cc2)cc1Cn1cc([N+](=O)[O-])cn1	?	?	7.94µM*	?	17.4%
CCOc1ccccc1N(C)C(=O)c1cc(S(=O)(=O)NCCc2ccc(Cl)cc2)ccc1F	?	.	.	-11.7%	-16.2%
CCc1cccc(OCC(=O)Nc2ccc(C)c(S(=O)(=O)N3CCCCCC3)c2)c1	?	8.91µM*	?	?	-14.3%
Cc1ccc(C(C)C)cc1OCC(=O)Nc1nnc(C2CC2)s1	?	-22.6%	?	2µM*	13.9%
O=C(NCc1cccnc1)C1CCC(c2ccc(Cl)cc2)CC1 (stereo not drawn)	-20.5%	7.94µM*	?	?	-28.4%
NS(=O)(=O)c1ccc(N/N=C/c2cn(-c3ccccc3)nc2-c2cccs2)cc1	?	1.78µM*	?	-19.9%	?
